This passage reports Potency results from PubChem BioAssay (NCATS).

The structures appear in SMILES notation. Records with an inconclusive call do not appear. Active and inactive are the calls of the source. Calls follow the shape of the dose curve; as a rule, active = well fitted curve in the direction sought with a large enough effect; inconclusive = small, poorly fitted or top-dose-only effect, or another doubt; inactive = no such curve, though single readings can be large; an effect the other way counts as inactive or inconclusive.

Assay [1] is described as follows: Quantitative High-Throughput drug screen in 47 multiple myeloma cell lines against the NCATS MIPE library collection: Karpas417_ECACC cell viability assay (AID 1918961). Conditions: Karpas417 myeloma viability, CellTiter-Glo ATP luminescence, 48 h; viability (% of DMSO): at 45.8 µM (top of the series). The gist of the method:
(§1)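 Approved and investigational drugs from MIPE 4.0 were added by pin tool to 500 cells per well. After 48 hours at 37C, ATP-based CellTiter-Glo luminescence indicated remaining viability.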

The nature of assay [2]: Quantitative High-Throughput drug screen in 47 multiple myeloma cell lines against the NCATS MIPE library collection: JIM3_ECACC cell viability assay (AID 1918963; also: nearly all actives have a fitted effect of over 35% in size). An outline of the steps:
(§2)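 Viability readout: CellTiter-Glo luminescence following 5 min room-temperature incubation with reagent. Prior exposure: 48 h, 37C, humidified 5% CO2, 500 cells per well.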

Assay [3] can be described thus: Quantitative High-Throughput drug screen in 47 multiple myeloma cell lines against the NCATS MIPE library collection: JIM1_ECACC cell viability assay (AID 1918964). The gist of the method:
(§3)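 qHTS of the MIPE 4.0 collection: 500 myeloma cells/well, 48 h drug exposure at 37C in 5% CO2, then CellTiter-Glo for 5 min at room temperature before luminescence reading.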

The nature of assay [4]: Quantitative High-Throughput drug screen in 47 multiple myeloma cell lines against the NCATS MIPE library collection: INA6_PLB cell viability assay (AID 1918965; also: nearly all actives have a fitted effect of over 55% in size). The gist of the method: as §1
Assay [5] is described as follows: Quantitative High-Throughput drug screen in 47 multiple myeloma cell lines against the NCATS MIPE library collection: H1112_PLB cell viability assay (AID 1918967; also: nearly all actives have a fitted effect of over 30% in size). The gist of the method: as §3
Assay [6] can be described thus: Quantitative High-Throughput drug screen in 47 multiple myeloma cell lines against the NCATS MIPE library collection: Karpas25_ECACC cell viability assay (AID 1918968; also: nearly all actives have a fitted effect of over 35% in size). An outline of the steps: as §3
Assay [7] in a line: Quantitative High-Throughput drug screen in 47 multiple myeloma cell lines against the NCATS MIPE library collection: KMS12BM_JCRB cell viability assay (AID 1918971). Also: nearly all actives have a fitted effect of over 35% in size. An outline of the steps:
(§4)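 Luminescent ATP measurement with CellTiter-Glo gives viability, scaled between DMSO-only wells (100%) and media-only wells (0%). Cells, 500 per well, faced library compounds for 48 hours at 37C.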

Assay [8] is described as follows: Quantitative High-Throughput drug screen in 47 multiple myeloma cell lines against the NCATS MIPE library collection: KMS12PE_JCRB cell viability assay (AID 1918972). Also: nearly all actives have a fitted effect of over 30% in size. An outline of the steps: as §1
Assay [9] in a line: Quantitative High-Throughput drug screen in 47 multiple myeloma cell lines against the NCATS MIPE library collection: KMS26_JCRB cell viability assay (AID 1918975). Also: nearly all actives have a fitted effect of over 45% in size. The gist of the method: as §4
Assay [10] in a line: Quantitative High-Throughput drug screen in 47 multiple myeloma cell lines against the NCATS MIPE library collection: NCIH929_DSMZ cell viability assay (AID 1918978). Also: nearly all actives have a fitted effect of over 35% in size. An outline of the steps: (§5)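 MIPE 4.0 approved/investigational drugs; 500 cells/well; 48 h 37 °C humidified 5% CO2; CTG luminescence readout; DMSO = 100%, media = 0% viability.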
Assay [11] in a line: Quantitative High-Throughput drug screen in 47 multiple myeloma cell lines against the NCATS MIPE library collection: OCIMY1_PLB cell viability assay (AID 1918979). Also: nearly all actives have a fitted effect of over 35% in size. An outline of the steps:
as §5

The nature of assay [12]: Quantitative High-Throughput drug screen in 47 multiple myeloma cell lines against the NCATS MIPE library collection: MM1R_ATCC cell viability assay (AID 1918981). Also: nearly all actives have a fitted effect of over 35% in size. The gist of the method:
as §5

Assay [13] is described as follows: Quantitative High-Throughput drug screen in 47 multiple myeloma cell lines against the NCATS MIPE library collection: KHM11_PLB cell viability assay (AID 1918962). Also: nearly all actives have a fitted effect of over 35% in size. An outline of the steps: as §2
A short description of assay [14]: Quantitative High-Throughput drug screen in 47 multiple myeloma cell lines against the NCATS MIPE library collection: JJN3_DSMZ cell viability assay (AID 1918966; also: nearly all actives have a fitted effect of over 50% in size). The gist of the method:
as §3

Assay [15] can be described thus: Quantitative High-Throughput drug screen in 47 multiple myeloma cell lines against the NCATS MIPE library collection: KMS27_JCRB cell viability assay (AID 1918970). Also: nearly all actives have a fitted effect of over 30% in size. An outline of the steps:
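ATP-based viability (CellTiter-Glo luminescence) is measured in cells treated 48 h with approved and investigational drugs at 37 °C. Controls are DMSO-only wells for full viability and media-only wells for none.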

The nature of assay [16]: Quantitative High-Throughput drug screen in 47 multiple myeloma cell lines against the NCATS MIPE library collection: MOLP8_DSMZ cell viability assay (AID 1918977). Also: nearly all actives have a fitted effect of over 45% in size. The gist of the method:
as §5

The nature of assay [17]: Quantitative High-Throughput drug screen in 47 multiple myeloma cell lines against the NCATS MIPE library collection: MM1S_ATCC cell viability assay (AID 1918980). Also: nearly all actives have a fitted effect of over 45% in size. The gist of the method: as §5
Assay [18] is described as follows: Quantitative High-Throughput drug screen in 47 multiple myeloma cell lines against the NCATS MIPE library collection: MMM1_PLB cell viability assay (AID 1918976). Also: nearly all actives have a fitted effect of over 35% in size. An outline of the steps:
as §5

A short description of assay [19]: Quantitative High-Throughput drug screen in 47 multiple myeloma cell lines against the NCATS MIPE library collection: KMS21BM_JCRB cell viability assay (AID 1918974). Conditions: ATP luminescence, 48 h; viability: at 45.8 µM (top of the series). An outline of the steps:
as §3

Assay [20] in a line: Quantitative High-Throughput drug screen in 47 multiple myeloma cell lines against the NCATS MIPE library collection: KMS20_JCRB cell viability assay (AID 1918973). Also: nearly all actives have a fitted effect of over 45% in size. The gist of the method:
as §3
Potency is read from the fitted curve at half-maximal effect.

As for `CN(C)CCc1c[nH]c2ccc(C[C@H]3COC(=O)N3)cc12`, the values for the Potency in [1] and in assay [4] were 3.72 µM (active) and 13.2 µM (active), respectively. Further, the Potency result in assay [2], in assay [3], in assay [5], in assay [6], in assay [7] and in assay [8] was “inactive” each time. Besides, the Potency result in assay [9], in [10], in [11] and in assay [12] was “inactive” throughout.
Regarding `COc1c(N2CCNC(C)C2)c(F)cc2c(=O)c(C(=O)O)cn(C3CC3)c12` (centres undefined), the Potency result in assay [1], in [13], in [2], in [14], in [5] and in assay [6] was “inactive” throughout. Moreover, the Potency result in assay [15], in assay [8], in assay [16], in [11] and in assay [17] was “inactive” each time.
In the case of `Cc1onc(-c2ccccc2Cl)c1C(=O)N[C@@H]1C(=O)N2[C@@H]1SC(C)(C)[C@@H]2C(=O)O`, the Potency entry in assay [1], in assay [13], in assay [2], in assay [5], in [6] and in [15] was “inactive” each time. Besides, the Potency entry in assay [7], in [8], in [18], in [10], in assay [11] and in assay [12] was “inactive” in each case. Moreover, the Potency in assay [17] is 14.8 µM (active).
Consider `CC(C(=O)O)c1ccc2c(c1)CC(=O)c1ccccc1S2` (centres undefined), for which the Potency in assay [1] was 0.0209 µM (active); in [6], 18.7 µM (active); in assay [19], 0.264 µM (active); in [17], 2.96 µM (active). Besides, the Potency result in assay [2], in [4], in [5], in assay [7], in assay [16] and in assay [10] was “inactive” throughout. Also, the Potency result in assay [11] is “inactive”.
`COc1nc(N)nc2c1ncn2[C@@H]1O[C@H](CO)[C@@H](O)[C@@H]1O`: the Potency result in assay [1], in [2], in [3], in assay [5], in assay [6] and in assay [7] was “inactive” throughout. For the same molecule, the Potency entry in [8], in assay [9], in [16], in [10], in assay [11] and in assay [12] was “inactive” throughout. Also, the Potency in assay [14] was 13.2 µM (active).
For the molecule `O=C(O)c1cc(=O)[nH]c(=O)[nH]1`, the Potency entry in assay [1], in assay [13], in assay [2], in [4], in [5] and in assay [6] was “inactive” in each case. The Potency entry in [15], in assay [8], in assay [9], in assay [10], in assay [17] and in assay [12] was “inactive” in each case.
As for `Nc1nc(F)nc2c1ncn2[C@@H]1O[C@H](CO)[C@@H](O)[C@@H]1O`, the Potency in assay [1] was 0.0469 µM (active); in assay [13] it was 0.187 µM (active); in [2], 0.662 µM (active); in assay [4] it was 0.166 µM (active); in assay [5], 0.526 µM (active); in [6] it was 0.296 µM (active). In addition, the Potency was 0.209 µM (active) in [7]; 0.235 µM (active) in assay [8]; 0.264 µM (active) in assay [20]; 0.059 µM (active) in assay [19]; 0.235 µM (active) in [9]; 0.469 µM (active) in assay [18]. The Potency is 0.166 µM (active) in assay [16]; 0.209 µM (active) in assay [10]; 0.469 µM (active) in assay [11]; 0.209 µM (active) in assay [17]; 0.166 µM (active) in assay [12].
On to `CCN(CC)CCn1c(=O)c(Cc2ccc(OC)cc2)nc2ccccc21`, for which the Potency result in assay [1], in [2], in assay [3], in [5], in [7] and in assay [8] was “inactive” in each case. The Potency result in [9], in assay [10], in assay [11], in [17] and in assay [12] was “inactive” each time.
Turning to `CCc1cc(C(N)=S)ccn1`, the Potency entry in assay [1], in assay [13], in [2], in assay [5], in assay [6] and in assay [7] was “inactive” in each case. Moreover, the Potency entry in assay [8], in assay [16] and in [11] was “inactive” throughout.
As to `CCOC(=O)[C@H](CCc1ccccc1)N[C@H]1CS[C@H](c2cccs2)CN(CC(=O)O)C1=O`, the Potency in assay [1] is 0.264 µM (active); in assay [5] it was 13.2 µM (active); in assay [6], 5.9 µM (active); in assay [15], 0.296 µM (active); in assay [7], 23.5 µM (active); in [8] it was 1.66 µM (active). Also, the Potency was 1.66 µM (active) in assay [20]; 0.132 µM (active) in [19]; 18.7 µM (active) in [9]; 16.6 µM (active) in assay [18]; 20.9 µM (active) in assay [16]; 5.9 µM (active) in assay [10]. The figures for the Potency in [17] and in assay [12] were 0.418 µM (active) and 18.7 µM (active), respectively. Besides, the Potency entry in [2] and in assay [11] was “inactive” in each case.
Turning to `C1CCC(C(CC2CCCCN2)C2CCCCC2)CC1` (centres undefined), the Potency is 18.7 µM (active) in assay [1]; 11.8 µM (active) in assay [13]; 18.7 µM (active) in [2]; 20.9 µM (active) in [3]; 9.35 µM (active) in assay [4]; 23.5 µM (active) in assay [5]. The Potency in [6] is 8.33 µM (active); in assay [15], 10.5 µM (active); in assay [7], 9.35 µM (active); in assay [8], 8.33 µM (active); in [19], 11.8 µM (active); in assay [9] it was 16.6 µM (active). The Potency in [18] was 8.33 µM (active); in [16], 16.6 µM (active); in assay [10], 20.9 µM (active); in [11] it was 29.6 µM (active); in assay [17], 6.62 µM (active); in assay [12], 9.35 µM (active).
Consider `O=C(O)c1ccc(-n2nc(-c3ccccc3O)nc2-c2ccccc2O)cc1`, for which, in assay [1], the Potency entry was “inactive”. The Potency in assay [2] was 18.7 µM (active); in [4] it was 18.7 µM (active); in assay [6], 16.6 µM (active); in assay [15], 18.7 µM (active); in assay [7], 20.9 µM (active); in [19] it was 20.9 µM (active).
As to `C#CCN[C@@H]1CCc2ccccc21`, the Potency result in assay [1], in assay [13], in assay [2], in [5], in assay [8] and in assay [9] was “inactive” throughout. Also, the Potency entry in assay [10], in assay [11], in assay [17] and in assay [12] was “inactive” throughout. The values for the Potency in assay [7] and in assay [18] were 11.8 µM (active) and 23.5 µM (active), respectively.
For the molecule `CC(=O)Oc1ccccc1C(=O)Nc1ncc([N+](=O)[O-])s1`, the Potency in assay [1] is 13.6 µM (active); in assay [13] it was 21.5 µM (active); in assay [2] it was 17.1 µM (active); in [4], 17.1 µM (active); in assay [14], 30.3 µM (active); in assay [5], 21.5 µM (active). Further, the Potency in assay [6] was 8.55 µM (active); in assay [7], 24.1 µM (active); in assay [8], 24.1 µM (active); in [19], 17.1 µM (active); in assay [9], 15.2 µM (active); in assay [18], 10.8 µM (active). In addition, the Potency in assay [16] was 34 µM (active); in [10], 19.1 µM (active); in [11], 42.9 µM (active); in assay [17], 21.5 µM (active); in [12], 19.1 µM (active).
